Test results as given in PubChem BioAssay AID1159580 (chemical genetic matrix, 2015).
Where “and” joins values, the source holds several entries; their conditions need not be identical. Equal entries are not always repeated. Hit rate of the full screen: of about 5,500 compounds, about 2,000 (36%) were called active. Inconclusive results (about 18%) are left out. Rule as the data show it: active = normalized growth mostly below about 0.91 (no sharp cut-off); inconclusive = no clear call, values can overlap the other calls; inactive = mostly above about 0.92. The list shows a part of the results.

Experiment: chemical genetic growth profiling, strain panel (AID 1159580);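 also: tested at 20 µM; growth read once vehicle control cultures reached saturation at 30 °C; 1 = growth at the plate median or of vehicle wells; lower values mean less growth of the strain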
Conditions: growth OD

Measured: normalized growth

COc1ccc(-c2coc3cc(O)cc(O)c3c2=O)cc1
active: S. cerevisiae deletion strains, locus YAL013W, strain DEP1, hits give low values 0.497 | S. cerevisiae deletion strains, locus YBR229C, strain ROT2, hits give low values 0.77 | S. cerevisiae deletion strains, locus YCL029C, strain bik1, hits give low values 0.496 | S. cerevisiae deletion strains, locus YDL035C, strain GPR1, hits give low values 0.241 | S. cerevisiae deletion strains, locus YDL074C, strain BRE1, hits give low values 0.261 | S. cerevisiae deletion strains, locus YDL101C, strain DUN1, hits give low values 0.358 | S. cerevisiae deletion strains, locus YDL134C, strain PPH21, hits give low values 0.295 | S. cerevisiae deletion strains, locus YDL185W, strain tfp1, hits give low values 0.899 | S. cerevisiae deletion strains, locus YDL192W, strain arf1, hits give low values 0.28 | S. cerevisiae deletion strains, locus YDR101C, strain arx1, hits give low values 0.504 | S. cerevisiae deletion strains, locus YDR150W, strain NUM1, hits give low values 0.323 | S. cerevisiae deletion strains, locus YDR162C, strain NBP2, hits give low values 0.12 | S. cerevisiae deletion strains, locus YDR318W, strain mcm21, hits give low values 0.265 | S. cerevisiae deletion strains, locus YDR388W, hits give low values 0.286 | S. cerevisiae deletion strains, locus YDR502C, strain sam2, hits give low values 0.287 | S. cerevisiae deletion strains, locus YEL061C, strain CIN8, hits give low values 0.206 | S. cerevisiae deletion strains, locus YER110C, hits give low values 0.539 | S. cerevisiae deletion strains, locus YER155C, strain BEM2, hits give low values 0.199 | S. cerevisiae deletion strains, locus YER167W, strain BCK2, hits give low values 0.178 | S. cerevisiae deletion strains, locus YGL078C, strain dbp3, hits give low values 0.649 | S. cerevisiae deletion strains, locus YGL086W, strain mad1, hits give low values 0.258 | S. cerevisiae deletion strains, locus YGL248W, strain PDE1, hits give low values 0.286 | S. cerevisiae deletion strains, locus YGR078C, strain PAC10, hits give low values 0.227 | S. cerevisiae deletion strains, locus YGR135W, strain pre9, hits give low values 0.314 | S. cerevisiae deletion strains, locus YGR229C, strain SMI1, hits give low values 0.196 | S. cerevisiae deletion strains, locus YGR252W, strain gcn5, hits give low values 0.507 | S. cerevisiae deletion strains, locus YHR030C, strain SLT2, hits give low values 0.248 and 0.299 | S. cerevisiae deletion strains, locus YHR079C, strain IRE1 (second series), hits give low values 0.526 | S. cerevisiae deletion strains, locus YHR079C, strain IRE1, hits give low values 0.293 | S. cerevisiae deletion strains, locus YHR094C, strain hxt1, hits give low values 0.627 | S. cerevisiae deletion strains, locus YHR129C, strain ARP1, hits give low values 0.363 | S. cerevisiae deletion strains, locus YHR200W, strain rpn10, hits give low values 0.513 | S. cerevisiae deletion strains, locus YIL066C, strain RNR3, hits give low values 0.361 | S. cerevisiae deletion strains, locus YIL073C, strain SPO22, hits give low values 0.532 | S. cerevisiae deletion strains, locus YIL125W, strain kgd1, hits give low values 0.697 | S. cerevisiae deletion strains, locus YIR030C, strain dcg1, hits give low values 0.465 | S. cerevisiae deletion strains, locus YJL095W, strain BCK1, hits give low values 0.172 and 0.287 | S. cerevisiae deletion strains, locus YJL134W, strain LCB3, hits give low values 0.7 | S. cerevisiae deletion strains, locus YJL168C, strain set2, hits give low values 0.888 | S. cerevisiae deletion strains, locus YJL187C, strain SWE1 (second series), hits give low values 0.353 | S. cerevisiae deletion strains, locus YJR043C, strain POL32, hits give low values 0.374 | S. cerevisiae deletion strains, locus YJR066W, strain TOR1, hits give low values 0.16 | S. cerevisiae deletion strains, locus YJR075W, strain HOC1, hits give low values 0.179 | S. cerevisiae deletion strains, locus YKL009W, strain mrt4, hits give low values 0.484 | S. cerevisiae deletion strains, locus YKL085W, strain MDH1 (second series), hits give low values 0.604 | S. cerevisiae deletion strains, locus YKL085W, strain MDH1, hits give low values 0.604 | S. cerevisiae deletion strains, locus YKL190W, strain CNB1, hits give low values 0.223 | S. cerevisiae deletion strains, locus YKR001C, strain vps1, hits give low values 0.189 | S. cerevisiae deletion strains, locus YLR039C, strain RIC1, hits give low values 0.241 | S. cerevisiae deletion strains, locus YLR058C, strain SHM2, hits give low values 0.365 | S. cerevisiae deletion strains, locus YLR102C, strain apc9, hits give low values 0.625 | S. cerevisiae deletion strains, locus YLR113W, strain HOG1, hits give low values 0.332 | S. cerevisiae deletion strains, locus YLR262C, strain YPT6, hits give low values 0.181 | S. cerevisiae deletion strains, locus YLR268W, strain sec22, hits give low values 0.211 | S. cerevisiae deletion strains, locus YLR330W, strain CHS5, hits give low values 0.356 | S. cerevisiae deletion strains, locus YLR342W, strain FKS1 (second series), hits give low values 0.289 | S. cerevisiae deletion strains, locus YLR371W, strain rom2, hits give low values 0.493 | S. cerevisiae deletion strains, locus YLR418C, strain cdc73, hits give low values 0.192 | S. cerevisiae deletion strains, locus YML016C, strain PPZ1, hits give low values 0.444 | S. cerevisiae deletion strains, locus YML032C, strain rad52, hits give low values 0.449 | S. cerevisiae deletion strains, locus YML124C, strain tub3, hits give low values 0.449 | S. cerevisiae deletion strains, locus YMR078C, strain ctf18, hits give low values 0.407 | S. cerevisiae deletion strains, locus YMR223W, strain ubp8, hits give low values 0.297 | S. cerevisiae deletion strains, locus YMR263W, strain SAP30, hits give low values 0.424 | S. cerevisiae deletion strains, locus YMR307W, strain GAS1, hits give low values 0.148 | S. cerevisiae deletion strains, locus YNL067W, strain RPL9B, hits give low values 0.234 | S. cerevisiae deletion strains, locus YNL128W, strain TEP1, hits give low values 0.272 | S. cerevisiae deletion strains, locus YNL153C, strain GIM3, hits give low values 0.439 | S. cerevisiae deletion strains, locus YNL183C, strain NPR1, hits give low values 0.228 | S. cerevisiae deletion strains, locus YNL233W, strain BNI4, hits give low values 0.242 | S. cerevisiae deletion strains, locus YNL250W, strain rad50, hits give low values 0.789 | S. cerevisiae deletion strains, locus YNL271C, strain bni1, hits give low values 0.623 | S. cerevisiae deletion strains, locus YNL298W, strain CLA4, hits give low values 0.459 | S. cerevisiae deletion strains, locus YNL307C, strain MCK1, hits give low values 0.114 | S. cerevisiae deletion strains, locus YNL322C, strain KRE1, hits give low values 0.337 | S. cerevisiae deletion strains, locus YNR052C, strain pop2, hits give low values 0.656 | S. cerevisiae deletion strains, locus YOL006C, strain TOP1, hits give low values 0.29 | S. cerevisiae deletion strains, locus YOL147C, strain pex11, hits give low values 0.362 | S. cerevisiae deletion strains, locus YOR061W, strain CKA2, hits give low values 0.432 | S. cerevisiae deletion strains, locus YOR069W, strain VPS5, hits give low values 0.501 | S. cerevisiae deletion strains, locus YOR136W, strain idh2, hits give low values 0.304 | S. cerevisiae deletion strains, locus YOR144C, strain elg1, hits give low values 0.652 | S. cerevisiae deletion strains, locus YOR184W, strain ser1, hits give low values 0.111 | S. cerevisiae deletion strains, locus YOR231W, strain MKK1, hits give low values 0.288 | S. cerevisiae deletion strains, locus YOR316C, strain cot1, hits give low values 0.636 | S. cerevisiae deletion strains, locus YPL055C, strain LGE1, hits give low values 0.176 | S. cerevisiae deletion strains, locus YPL241C, strain CIN2, hits give low values 0.289 | S. cerevisiae deletion strains, locus YPL256C, strain CLN2, hits give low values 0.345 | S. cerevisiae deletion strains, locus YPR119W, strain clb2, hits give low values 0.308 | S. cerevisiae deletion strains, locus YPR163C, strain tif3, hits give low values 0.207 | S. cerevisiae deletion strains, locus YPR167C, strain met16, hits give low values 0.44 | S. cerevisiae deletion strains, strain wtn01, hits give low values 0.226 | S. cerevisiae strains, strain wild type, hits give low values 0.244
inactive: S. cerevisiae deletion strains, locus YBR021W, strain FUR4, hits give low values 0.988 | S. cerevisiae deletion strains, locus YKL068W, hits give low values 0.964 | S. cerevisiae deletion strains, locus YOL012C, strain htz1 0.231 | S. cerevisiae deletion strains, locus YPR141C, strain kar3, hits give low values 0.935
